CYP2C19 inhib = inhibitors of human CYP2C19; P33261; CYP2C19 Supersomes, luciferin-H EGE luminescence, 30 min; inhibition, % at 5 µM; hit rate 21% among 96,000; AID 778;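 active = CYP2C19 inhibition above a set limit at 5 µM in the primary screen, cut at about 50% in these data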;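 note: plate controls were negative control wells for no effect and 2.5 mM tranylcypromine positive control for full effect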
Target sequence (P33261 whole entry, looked up): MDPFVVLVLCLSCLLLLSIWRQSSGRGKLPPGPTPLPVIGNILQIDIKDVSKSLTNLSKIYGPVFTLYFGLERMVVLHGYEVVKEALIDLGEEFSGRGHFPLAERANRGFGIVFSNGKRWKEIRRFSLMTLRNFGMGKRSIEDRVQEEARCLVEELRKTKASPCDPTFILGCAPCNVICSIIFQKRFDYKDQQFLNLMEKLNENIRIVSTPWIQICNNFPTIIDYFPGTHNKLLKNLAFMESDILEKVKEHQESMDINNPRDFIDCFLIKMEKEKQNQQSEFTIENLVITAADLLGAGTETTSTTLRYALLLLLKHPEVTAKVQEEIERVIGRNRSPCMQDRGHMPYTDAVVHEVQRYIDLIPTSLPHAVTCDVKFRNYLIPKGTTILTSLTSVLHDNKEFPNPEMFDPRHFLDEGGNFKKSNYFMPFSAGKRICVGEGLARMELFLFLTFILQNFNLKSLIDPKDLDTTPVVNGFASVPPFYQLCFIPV
PLAP act = human PLAP activation. AID 696. P05187. hit rate 1.2% among 96,000. purified PLAP enzyme, luminescent substrate read-out; hits give high values. activation fold at 20 µM; in the data active = activation fold above about 2
CYP2C9 activ = increases human cytochrome P450 2C9 activity. P11712. recombinant CYP2C9, luciferin-H conversion, luminescence; hits give high values; factor 1 = untreated enzyme, 0 = blocked. activation factor at 5 µM. hit rate 1.4% among 96,000;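 active = activation factor of 2 or more for CYP2C9 at a 5 µM dose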;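 note: 0 = sulfaphenazole-blocked wells and 1 = vehicle-only wells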
CYP2C9 inh = blocks human cytochrome P450 2C9; CYP2C9 Supersomes, luciferin-H conversion, luminescence; P11712; AID 777; inhibition, % at 5 µM; hit rate 20% among 96,000;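 active = blocking of liver enzyme CYP2C9 beyond about 50% at 5 µM, limit read from the data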
CYP2C19 activ = activators of human cytochrome P450 2C19; P33261; recombinant CYP2C19, luciferin-H EGE luminescence; hits give high values; 0 = fully inhibited enzyme, 1 = untreated enzyme; activation factor at 5 µM; 96,000 tested, under 10 active; AID 1025;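 active = activation factor of at least 2 at 5 µM in the primary screen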;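 note: 0 = wells with 2.5 mM tranylcypromine and 1 = vehicle-only wells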
Numbers without * were called inactive. Sampled rows, rich in hits. Any-hit rate of the full collection: about 31%.

SMILES | CYP2C19 inhib | PLAP act | CYP2C9 activ | CYP2C9 inh | CYP2C19 activ
O=C(Nc1ccccc1)OCc1ccccn1 | 51.2* | 0.9 | 0.9 | 9.2 | 0.5
CC(C)(C)c1nn(-c2ccccc2)c2[nH]c(=O)c(CNCc3ccc4c(c3)OCO4)cc12 | 13.1 | 2.1* | 1.3 | -30.3 | 0.9
Cc1ccccc1CS(=O)(=O)c1snnc1C | 54.7* | 1 | 1 | -1.1 | 0.5
CCNS(=O)(=O)c1cc(OC)ccc1OC | 85.2* | 0.9 | 0.1 | 89.6* | 0.1
CC1(C)NC(=O)N(CCCCOc2cccc(C(F)(F)F)c2)C1=O | 84.9* | 1 | 0.4 | 60.7* | 0.2
CCCn1c(SCC(=O)Nc2c(CC)cccc2CC)nnc1C(C)C | 57.7* | 1 | 0.5 | 49.3 | 0.4
CCOC(=O)c1c(C)nc2ccccn12 | 7.5 | 0.9 | 1 | 1.2 | 0.9
CC(C)C1CC(c2csc(N)n2)CCO1 (stereo not drawn) | 37.5 | 0.9 | 0.9 | 14.6 | 0.6
COC(=O)c1sc(N2C(=O)C(O)=C(C(=O)c3ccc(C)o3)C2c2ccc(F)cc2)nc1C (stereo not drawn) | 25.2 | 1.1 | 0.2 | 80.1* | 0.7
O=C(C1CCN(S(=O)(=O)c2ccc(F)cc2)CC1)N1CC=C(c2ccccc2)CC1 | 18.2 | 1.3 | 0.8 | 18.5 | 0.8
C=CCNS(=O)(=O)c1ccc(OCC(=O)OCC)cc1 | 1.6 | 1 | 0.7 | 26.9 | 1
Cc1cccc(OCCCC(=O)Nc2nccs2)c1 | 75.8* | 0.9 | 0.8 | 23.5 | 0.2
CCc1ccccc1OCc1nc2ccc(S(=O)(=O)N3CCOCC3)cc2[nH]1 | -4.0 | 2* | 0.5 | 49.1 | 1
CCOc1ccc2oc(-c3ccccc3)c(C(=O)N3CCN(CCO)CC3)c2c1 | 39.5 | 1.4 | 0.2 | 82.0* | 0.6
Cc1cc(N2CCN(c3ccccc3Cl)CC2)n2cc(-c3ccccc3)nc2n1 | 8.3 | 1.9 | 0.4 | 57.9* | 0.9
O=C(Nc1nccs1)C12CC3CC(C1)CC(C(=O)Nc1nccs1)(C3)C2 | 91.3* | 1.5 | 0.2 | 81.2* | 0.1
COc1ccc(Cc2noc(-c3ccc(C)cc3)n2)cc1 | 8.4 | 0.9 | 0.8 | 18.5 | 0.9
CC(CC(=O)NCc1ccccc1)C1CCCO1 (stereo not drawn) | 48.9 | 1 | 0.4 | 60.5* | 0.5
Cc1cccc(NC(=O)CCN2C(=O)C3C4C=CC(C4)C3C2=O)c1 (stereo not drawn) | 85.4* | 1.1 | 0.7 | 26.3 | 0.1
O=C(Nc1nc(-c2ccc(S(=O)(=O)N3CCCC3)cc2)cs1)C1COc2ccccc2O1 (stereo not drawn) | 61.8* | 1.3 | 0.1 | 92.2* | 0.4
COc1cccc(-n2nnc3c(=O)n(CC(=O)N4CCC(Cc5ccccc5)CC4)cnc32)c1 | -5.6 | 1 | 1.1 | -10.0 | 1.1
CCCCNC(=S)NC(=O)c1ccc(Cl)cc1Cl | 35.9 | 1.2 | 0.9 | 14.9 | 0.6
O=c1c2cc(F)ccc2[nH]c(=S)n1CCCN1CCOCC1 | 66.7* | 1 | 1.1 | -7.0 | 0.3
Cc1ccc(N(C(=O)CNC(=O)c2ccco2)C(C(=O)NC2CCCC2)c2cccnc2)cc1C (stereo not drawn) | 4.8 | 1.4 | 1 | 3.6 | 1
COc1cc(C2C(C(=O)N3CCOCC3)=C(C)NC3=C2C(=O)CCC3)ccc1OC(C)=O (stereo not drawn) | -0.6 | 0.9 | 1 | -1.8 | 1
SMILES | CYP2C19 inhib | PLAP act | CYP2C9 activ | CYP2C9 inh | CYP2C19 activ
CC(C)(C)Cc1nc(-c2ccccn2)no1 | 6.0 | 0.8 | 1 | 1.4 | 0.9
O=C(O)CSc1nnc(-c2ccncc2)n1-c1ccc(Cl)cc1 | 8.6 | 1.2 | 0.5 | 51.2* | 0.9
Cc1nn(C(=O)C(C)N2C(=O)c3ccccc3C2=O)c(C)c1Br (stereo not drawn) | 17.3 | 1 | 1.1 | -8.9 | 0.8
COc1cc2c3c(c1OC)C1(C=CC(=O)C=C1)CC3N(C(=O)c1ccccc1)CC2 (stereo not drawn) | 13.8 | 1.1 | 0.1 | 86.4* | 0.9
C#CC(CC)(CC)NC(=O)c1c(C)noc1C | 3.7 | 1 | 1.1 | -5.8 | 1
O=C1C=C(c2ccccc2)OC2(CCCC2)O1 | 63.0* | 1 | 1.1 | -11.9 | 0.4
CCCc1nc(SCC(N)=O)[nH]c(=O)c1CC | 0.4 | 1.3 | 1.1 | -5.0 | 1
COC(=O)c1cc(OC)c(OC)cc1NC(=S)N1CCC(C(N)=O)CC1 | -9.1 | 1.3 | 1.2 | -19.0 | 1.1
O=C(c1ccc(Cn2c(=O)[nH]c3ccccc3c2=O)cc1)N1CCN(c2ccc(F)cc2)CC1 | 88.5* | 1.1 | 0.4 | 62.4* | 0.1
CCOC(=O)c1cnn2c(N)c(C#N)nnc12 | -19.6 | 1.2 | 1.2 | -18.6 | 1.2
OC1CCN(c2ncnc3c2nnn3Cc2c(F)cccc2Cl)CC1 | 48.3 | 1.6 | 0.5 | 48.5 | 0.5
Cc1ccc(C)c(C(=O)NCc2ccncc2)c1 | 45.6 | 1.1 | 0.5 | 53.7* | 0.5
CCOc1ccc(N(Cc2cc3cc(OC)ccc3[nH]c2=O)C(=O)C2CCCO2)cc1 (stereo not drawn) | 20.2 | 1.2 | 0.3 | 67.8* | 0.8
Cc1occc1C(=O)NNC(=O)C(c1ccccc1)c1ccccc1 | 19.7 | 1.6 | 0.6 | 41.0 | 0.8
COc1cc(C2C3=C(CC(C)(C)CC3=O)N(C)C(=O)N2C)cc(OC)c1OC (stereo not drawn) | -7.0 | 1.3 | 0.7 | 30.8 | 1.1
Cc1nc(CC(=O)Nc2nc(-c3ccccc3)cs2)cs1 | 51.7* | 0.9 | 0.7 | 32.9 | 0.5
CCn1c(SCC(=O)NC2CCCCC2)nnc1-c1cccs1 | 17.7 | 1 | 0.8 | 19.7 | 0.8
C=C(C)c1cccc(C(C)(C)NC(=O)N2CC(C)OC(C)C2)c1 (stereo not drawn) | 69.2* | 1.4 | 0.9 | 7.5 | 0.3
CCC1Oc2ccc(C)cc2N(CC(=O)N(Cc2ccc3c(c2)OCO3)CC2CCCO2)C1=O (stereo not drawn) | 37.8 | 1.5 | 0.7 | 32.8 | 0.6
CC(C)(C)c1cc(NCCCn2ccnc2)n2ncc(-c3ccc(Cl)cc3)c2n1 | 7.8 | 1 | 0.3 | 65.8* | 0.9
Cc1cc(NS(=O)(=O)c2ccc(NC(=O)CCCOc3ccc(Cl)cc3)cc2)no1 | 22.0 | 1.3 | 0.4 | 57.8* | 0.8
CCn1c2ccccc2c2cc(NC(=O)COC(=O)Cc3cn4ccsc4n3)ccc21 | 90.3* | 1.6 | 1.8 | -77.8 | 0.1
COc1ccc2c(c1OC)C(=O)N1N=C(c3ccccc3)CC21 (stereo not drawn) | 19.4 | 1 | 1.2 | -21.9 | 0.8

Bioassay records (PubChem)
